Source: PubChem BioAssay
Rows were chosen to be rich in hits. Some 15% of all compounds tested hit in one or more screens of this group.
HCMV antiviral = qHTS Assay for inhibitors of the human cytomegalovirus (HCMV). AID 1259415, 2018. HFF cells, HCMV-luciferase reporter, 72 h; hits give low values. activity change, negative = inhibition, % at 57.5 µM. actives 4.5% (n = 410,000); in the data active means activity change below about -60%; inconclusive means no clear call, values can overlap the other calls; inactive means above about -39%; further: on the % scale 0 is the no-effect control and ±100 the full control effect
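Human foreskin fibroblasts infected with luciferase-reporter HCMV at MOI 1 PFU/cell, compounds at two doses. Luciferase measured 72 h post infection; normalized to buffer-only basal and Salinomycin (10uM) controls.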
SARS PLpro yeast = qHTS of Yeast-based Assay for SARS-CoV PLP. S. cerevisiae expressing SARS-CoV PLpro, growth rescue. Potency, µM (highest dose often 32.9 µM), for inactives: at the top dose activity, positive = growth rescue, hits mostly activators. actives 0.19% (n = 330,000). AID 485353, 2010; calls by dose curve; further: potency means the concentration at half of the fitted maximal effect; 0% is about no effect; nearly all actives have a fitted effect of over 55% in size
Sm TGR inh = qHTS Assay for the Inhibitors of Schistosoma Mansoni Peroxiredoxins; Potency, µM (series often up to 114 µM), without a hit: at the highest dose activity change, negative = inhibition, hits mostly inhibitors; Schistosoma mansoni thioredoxin glutathione reductase (TGR), Q962Y6; actives 3% (n = 360,000); AID 485364, 2010; purified TGR, DTNB reduction, TNB absorbance 405 nm; further: potency means the concentration at half of the fitted maximal effect; on the % scale 0 is the no-effect control and ±100 the full control effect; nearly all actives have a fitted effect of over 60% in size
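First, TGR (20 nM dispensed) and NADPH were mixed with compound. Second, a 15 min room-temperature incubation followed. Third, further NADPH and then DTNB were added to start the reaction. Finally, TNB absorbance was monitored kinetically.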
Pf growth 48h = Primary qHTS for delayed death inhibitors of the malarial parasite plastid, 48 hour incubation. AID 504832, 2011. Potency, µM (series often up to 28.7 µM), without a hit: at the top dose activity change, negative = inhibition, hits mostly inhibitors. P. falciparum luciferase growth in erythrocytes, 48 h. actives 5.9% (n = 310,000); further: potency means the concentration at half of the fitted maximal effect; on the % scale 0 is the no-effect control and ±100 the full control effect
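Luciferase-expressing parasites in RBCs, 2% Hct / 0.1% parasitemia final; RPMI 1640 + 0.5% Albumax; 37 C, 5% CO2, one generation; luminescence read-out, lower signal = inhibition.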
Pf growth 96h = Primary qHTS for delayed death inhibitors of the malarial parasite plastid, 96 hour incubation; actives 6.9% (n = 320,000); P. falciparum luciferase reporter growth, 96 h; Potency, µM (doses to about 28.7 µM), inactives show at the top dose activity change, negative = inhibition, hits mostly inhibitors; AID 504834, 2011; further: potency means the concentration at half of the fitted maximal effect; on the % scale 0 is the no-effect control and ±100 the full control effect
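Two parasite generations (96 h, 37 C, 5% CO2) of compound exposure in infected erythrocytes (0.05% parasitemia, 2% hematocrit). Luciferase-reporter P. falciparum; decreased luminescence indicates inhibited growth, aimed at apicoplast-acting delayed death.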
HCV inhibitor = qHTS Assay for Inhibitors of Hepatitis C Virus (HCV); Huh7.5.1 HCVcc-Cre infection, luciferase reporter, 44 h; Potency, µM (highest dose often 41.8 µM), for the others: top-dose activity change, negative = inhibition, usual class: inhibitors; actives 3.4% (n = 340,000); AID 651820, 2012; further: potency means the concentration at half of the fitted maximal effect; on the % scale 0 is the no-effect control and ±100 the full control effect
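Luciferase read-out (15 sec integration) after a 15 min room-temperature substrate step quantifies HCVcc-Cre infection. Cells, 1,000 per well, had compound added 4 h post-plating, then virus at ~0.5 moi, and were cultured 44 h.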
* = called active by the depositor; [ ] = dose if it differs, or a comment. Unless noted, the call rests on the fitted dose curve; in most records, active means well fitted curve in the direction sought with a large enough effect; inconclusive means small, poorly fitted or top-dose-only effect, or another doubt; inactive means no such curve, though single readings can be large; an effect the other way counts as inactive or inconclusive.

`Cc1nnc(CN(C)C(=O)CC2C(=O)NCCN2Cc2ccccc2C)o1` (centres undefined) gave HCMV antiviral 8, SARS PLpro yeast 4%, Sm TGR inh 28µM*, Pf growth 48h -4%, Pf growth 96h -18% and HCV inhibitor 19%.
Screening CCCCN(CC)C(=O)c1oc2ccc(S(=O)(=O)N3CCCC3)cc2c1C returned HCMV antiviral 0, SARS PLpro yeast 2%, Sm TGR inh -5%, Pf growth 48h inconclusive, Pf growth 96h 13µM* and HCV inhibitor inconclusive.
For COc1ccc(OC)c(S(=O)(=O)Nc2cccc3ccccc23)c1 the results were HCMV antiviral 60 and HCV inhibitor -24%.
Screening CCCn1c(N)c(N(CCOC)C(=O)c2cc3c(s2)CCC(CC)C3)c(=O)[nH]c1=O (centres undefined) returned HCMV antiviral -6, SARS PLpro yeast 7%, Sm TGR inh -4%, Pf growth 48h inconclusive, Pf growth 96h 10% and HCV inhibitor 7%.
Screening CNC(=O)CCn1nc(-c2ccccc2)c2ccccc2c1=O returned HCMV antiviral 47, SARS PLpro yeast -2%, Sm TGR inh 0%, Pf growth 48h 27%, Pf growth 96h 15µM* and HCV inhibitor 2%.
`CCOCc1cc(CN2CCN(c3ccccc3OC)CC2)c(O)c2ncccc12` gave HCMV antiviral -98* and Sm TGR inh inconclusive.
For CCOc1nc2c(c(-c3cccs3)c1C#N)Cc1ccccc1-2 the results were HCMV antiviral 21, SARS PLpro yeast 0%, Sm TGR inh 16%, Pf growth 48h 4%, Pf growth 96h 11% and HCV inhibitor -3%.
`CN1CCN(C(=O)c2ccc3c(c2)S(=O)(=O)c2ccccc2C3=O)CC1` gave HCMV antiviral -62*, SARS PLpro yeast -1%, Sm TGR inh -17%, Pf growth 48h 8%, Pf growth 96h -1% and HCV inhibitor -18%[8.37 µM].
Screening CN(Cc1ccccc1)C(=O)COC(=O)c1ccc[nH]c1=O returned HCMV antiviral -24, SARS PLpro yeast -8% and HCV inhibitor 18%.
`Cc1cccc(NC(=O)c2ccccc2NC(=O)Cc2ccccc2)c1C` gave HCMV antiviral -33, SARS PLpro yeast -2%, Sm TGR inh 0%, Pf growth 48h 41%, Pf growth 96h 40% and HCV inhibitor 25%.
`CCC1CN(C(=O)N2CCC(C(=O)Nc3ccccc3F)CC2)c2ccccc2O1` (centres undefined) gave HCMV antiviral -4, SARS PLpro yeast 1%, Sm TGR inh 7%, Pf growth 48h -12%, Pf growth 96h inconclusive and HCV inhibitor inconclusive.
`CCN(CC)S(=O)(=O)c1ccc(Cl)c(C(=O)NCC2CCCO2)c1` (centres undefined) gave HCMV antiviral -26, SARS PLpro yeast 19%, Sm TGR inh -47%, Pf growth 48h -5%, Pf growth 96h 10µM* and HCV inhibitor 18%.
Screening C[C@@H]1C[C@H]2[C@@H]3C[C@H](F)C4=CC(=O)C=C[C@]4(C)[C@@]3(Cl)[C@@H](O)C[C@]2(C)[C@H]1C(=O)COC(=O)C(C)(C)C returned HCMV antiviral 31, Sm TGR inh -6%, Pf growth 48h 1µM*, Pf growth 96h 1% and HCV inhibitor 13%.
`O=C1NCC(COCc2ccccc2)O1` (centres undefined) gave HCMV antiviral 0, SARS PLpro yeast 4%, Sm TGR inh 0%, Pf growth 48h 13%, Pf growth 96h 5.2µM* and HCV inhibitor 0%.
COC(=O)[C@H](C)NC(=O)Nc1cccc(C(F)(F)F)c1 was read as HCMV antiviral 28, SARS PLpro yeast -13%, Sm TGR inh 3%, Pf growth 48h -8%, Pf growth 96h -10% and HCV inhibitor 11%.
Cc1ccc2c(c1)nnn2C1CCN(CC(=O)NCCc2ccccc2)CC1 was read as HCMV antiviral -21, SARS PLpro yeast -4%, Sm TGR inh 11%, Pf growth 48h inconclusive, Pf growth 96h 0%[5.75 µM] and HCV inhibitor -17%.
O=C1N=C(N2CCN(c3ccccc3)CC2)S/C1=C/c1cccs1 was read as HCMV antiviral 2, SARS PLpro yeast -17%, Sm TGR inh 0%, Pf growth 48h -17%, Pf growth 96h 13µM* and HCV inhibitor 0%.
Cc1ccc(Cl)cc1NC(=S)N(Cc1ccccc1)Cc1cccnc1 was read as HCMV antiviral -17, SARS PLpro yeast -6%, Sm TGR inh 15%, Pf growth 48h 10µM*, Pf growth 96h -28% and HCV inhibitor inconclusive.
Screening O=[N+]([O-])c1nn(-c2ccc(Cl)cc2)n(O)c1=NCc1ccccc1 returned HCMV antiviral 0, SARS PLpro yeast 2%, Sm TGR inh -8%, Pf growth 48h 172%, Pf growth 96h 23% and HCV inhibitor -5%.
`C=CCOc1c(Br)cc(CNc2ccc(NC(=O)C(C)C)cc2)cc1OCC` gave HCMV antiviral 13, SARS PLpro yeast 5%, Sm TGR inh -23%, Pf growth 48h -8%, Pf growth 96h 13µM* and HCV inhibitor inconclusive.
For COc1ccc(OCc2cc(C(=O)NC3CCOC(C)(C)C3)no2)c2ccccc12 (centres undefined) the results were HCMV antiviral 236, SARS PLpro yeast -9%, Sm TGR inh -35%, Pf growth 48h 9.3µM* and Pf growth 96h 1.2µM*.
COc1cccc(CNC(=O)COC(=O)c2nc(Cl)c(Cl)c(Cl)c2Cl)c1 was read as HCMV antiviral 0, SARS PLpro yeast -2%, Sm TGR inh 3.2µM*, Pf growth 48h -17%, Pf growth 96h -4% and HCV inhibitor inconclusive.
For COC(=O)[C@]12CCCCC=C1N(Cc1ccc(Cl)cc1Cl)C(=O)[C@H](CC(=O)NCCc1ccccc1OC)C2 the results were HCMV antiviral 11.
Screening Cc1ccccc1NC(=O)/C=C/c1cccs1 returned HCMV antiviral 1, SARS PLpro yeast -9%, Sm TGR inh -7%, Pf growth 48h 306%, Pf growth 96h 259% and HCV inhibitor 2%.
